In PubChem BioAssay (EPA / NIEHS):
Inconclusive results are not listed. The source made the active and inactive calls. Rule for the calls: active = hit-call score of the fitted dose curve at least 0.9, where 1 is the maximum; inconclusive = response in the unintended direction; inactive = score below 0.9.

Assay: Tanguay_ZF_120hpf_BRAI_legacy: (Legacy) Oregon State University Tanguay Lab 120 Hour Post-fertilization zebrafish Assay for Brain Malformation (AID 2283641)
Procedure: Tanguay_ZF_120hpf_legacy is a whole embryo, multiplexed endpoint assay using zebrafish larvae exposed for 120 hours post fertilization on a 96-well plate.Tanguay_ZF_120hpf_BRAI_legacy is one of one assay component(s) measured or calculated from the Tanguay_ZF_120hpf_legacy assay. It is designed to make measurements of zebrafish development as detected with brightfield microscopy of developing zebrafish embryos.Data from the assay component Tanguay_ZF_120hpf_BRAI_legacy was analyzed into 1 assay endpoints. This assay endpoint, Tanguay_ZF_120hpf_BRAI_legacy, was analyzed in the positive analysis fitting direction relative to DMSO as the negative control and baseline of activity. Using a type of morphology reporter, gain-of-signal activity can be used to understand changes in developmentals as they relate to the whole embryo. To generalize the intended target to other relatable targets, this assay endpoint is annotated to the zebrafish development intended target family, where the subfamily is brain morphogenesis.
Zebrafish husbandry: Tropical 5D wild-type adult zebrafish were housed in at an approximate density of 1000 per 100 gallon tank at the Sinnhuber Aquatic Research Laboratory, Oregon State University, Corvallis, OR. Each tank was kept at standard laboratory conditions of 28C on a 14-h light/10-h dark photoperiod in fish water consisting of reverse osmosis water supplemented with a commercially available salt (Instant Ocean). Spawning funnels were placed into the tanks the night prior, and embryos were collected and staged. […] Ten microliters of each row of dilution plate 2 was added to 2 exposure plates. The final DMSO concentration used was 0.64% (vol/vol). Thirty-two embryos were also exposed to 5uM trimethyltin chloride (positive control). Plates were sealed to prevent evaporation and foil covered to reduce light exposure and kept in a 28C incubator. Embryos were statically exposed until 120 hpf. At 24 hpf, embryos were assessed for photomotor response using a custom photomotor response analysis tool (PRAT) and for developmental toxicity endpoints (MO24: mortality at 24 hpf, DP: developmental progression, SM: spontaneous movement, and NC: notochord distortion). At 120 hpf, locomotor activity was measured using Viewpoint Zebralab and assessed for 18 endpoints. Zebrafish acquisition and analysis program (ZAAP), a custom program designed to inventory, acquire, and manage zebrafish data, was used to collect developmental endpoints as either present or absent (i.e., binary responses were recorded). If mortality occurred for an embryo (at either 24 or 120 hpf), the non-mortality endpoints were not measured.

Row | SMILES | outcome | AC50
1 | C[C@]12CCC(=O)C=C1CC[C@@H]1[C@@H]2CC[C@@]2(C)[C@H]1CC[C@]2(C)O | inactive | 
2 | O=C(N[C@H]1CN2CCC1CC2)c1cc2ccoc2cn1 | inactive | 
3 | ClC1=C(Cl)[C@]2(Cl)[C@@H]3[C@@H]4C[C@@H]([C@H]5O[C@@H]45)[C@@H]3[C@@]1(Cl)C2(Cl)Cl | inactive | 
4 | CC(C)C(=O)OCC(C)(C)C(OC(=O)C(C)C)C(C)C (stereo not given) | inactive | 
5 | CC1=C2C[C@H]3[C@@H](CC=C4C[C@@H](O)CC[C@@]43C)[C@@H]2CC[C@]12O[C@@H]1C[C@H](C)CN[C@H]1[C@H]2C | inactive | 
6 | Oc1ccc(C(c2ccc(O)cc2)(C(F)(F)F)C(F)(F)F)cc1 | inactive | 
7 | O=C(NC(=O)c1c(F)cccc1F)Nc1cc(Cl)c(OC(F)(F)C(F)F)c(Cl)c1 | inactive | 
8 | CCOC(=O)C(O)(c1ccc(Cl)cc1)c1ccc(Cl)cc1 | inactive | 
9 | ClC1=C(Cl)[C@]2(Cl)[C@@H]3[C@H]4C[C@H]([C@@H]5O[C@H]45)[C@@H]3[C@@]1(Cl)C2(Cl)Cl |  | 66.7 µM (active)
10 | Nc1ccc(-c2ccc(N)cc2)cc1 | inactive | 
11 | Cc1cccc([N+](=O)[O-])c1 | inactive | 
12 | CCOCCOC(C)=O | inactive | 
13 | Cc1ccccc1O | inactive | 
14 | ClC(Cl)=C(c1ccc(Cl)cc1)c1ccc(Cl)cc1 | inactive | 
15 | NS(=O)(=O)C(F)(F)C(F)(F)C(F)(F)C(F)(F)C(F)(F)C(F)(F)C(F)(F)C(F)(F)F | inactive | 
16 | O=S(=O)(O)C(F)(F)C(F)(F)C(F)(F)C(F)(F)C(F)(F)C(F)(F)F |  | 14.9 µM (active)
17 | CC(c1ccc(O)cc1)(c1ccc(O)cc1)c1ccc(O)cc1 | inactive | 
18 | O=C(O)C(F)(F)C(F)(F)C(F)(F)C(F)(F)C(F)(F)C(F)(F)C(F)(F)C(F)(F)C(F)(F)F | inactive | 
19 | O=C(O)C(F)(F)C(F)(F)C(F)(F)C(F)(F)C(F)(F)C(F)(F)C(F)(F)C(F)(F)F | inactive | 
20 | Cc1cc(-c2ccc(N)c(C)c2)ccc1N | inactive | 

Row | SMILES | outcome | AC50
21 | CC(C)(O)C(=O)Nc1ccc([N+](=O)[O-])c(C(F)(F)F)c1 | inactive | 
22 | COc1ccc(O)c(C(C)(C)C)c1 | inactive | 
23 | CO/C=C(/C(=O)OC)c1ccccc1COc1cccc(C(F)(F)F)n1 |  | 3.77 µM (active)
24 | O=C(O)C(F)(F)C(F)(F)C(F)(F)C(F)(F)C(F)(F)F | inactive | 
25 | Cc1ccccc1CO[C@@H]1C[C@@]2(C(C)C)CC[C@]1(C)O2 | inactive | 
26 | CCC(C)(CC)c1cc(NC(=O)c2c(OC)cccc2OC)on1 | inactive | 
27 | Cc1cc2c3c(c1)C(c1ccccc1)=N[C@@H](NC(=O)c1ccncc1)C(=O)N3CC2 | inactive | 
28 | CCCCCCOC(=O)c1ccccc1C(=O)OCCCCCC | inactive | 
29 | C=CC(=O)NCNC(=O)C=C | inactive | 
30 | N#Cc1ccc(N(CC(N)=O)CC(F)(F)F)cc1C(F)(F)F | inactive | 
31 | CCNc1nc(NC(C)C)nc(SC)n1 | inactive | 
32 | C=CC(N)=O | inactive | 
33 | CCC(C)(c1ccc(O)cc1)c1ccc(O)cc1 |  | 50.6 µM (active)
34 | Cc1ccccc1[N+](=O)[O-] | inactive | 
35 | CCSC(=O)N(CC)C1CCCCC1 | inactive | 
36 | Cc1ccc(O)c(C)c1 | inactive | 
37 | CC#Cc1cc(C)nc(Nc2ccccc2)n1 | inactive | 
38 | CN(C)CCO | inactive | 
39 | CCCCCCCCOC(=O)c1ccccc1C(=O)OCCCCCCCC | inactive | 
40 | CCCCCCCCCC[N+](C)(C)CCCCCCCCCC | inactive | 
